Several values for one entry are separate records, joined by “and”; a condition that tells them apart may be missing. Identical values can stand only once. About 83,000 compounds went through this panel and 20% of them were active in at least one assay; those are over-represented in the sample as a whole.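 Method: cells in 96-well plates; compound added at one concentration; 48 h incubation; percent growth measured; values under 10 scored active.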 Activity calls are given as the source filed them.
Experiments:
Assay in all cases: NCI-60 one-dose screen, 48 h (100 = growth as untreated, 0 = no growth, -100 = all killed)
Settings in all cases: 10 µM unless noted
[1] = system: HCT-15 colon
[2] = system: HT29 colon
[3] = system: SNB-75 CNS
[4] = system: SNB-19 CNS
[5] = system: U251 CNS
[6] = system: SK-MEL-5 melanoma
[7] = system: UACC-62 melanoma
[8] = system: LOX IMVI melanoma
[9] = system: SK-MEL-28 melanoma
[10] = system: PC-3 prostate

Measured: growth

C/C=C(/C)C(=O)O[C@H]1CC[C@@]2(C)[C@@H]3CC[C@H]4[C@]5(O)C[C@H](O)[C@@]6(O)[C@@H](CN7C[C@@H](C)CC[C@H]7[C@@]6(C)O)[C@]5(O)C[C@@]42O[C@@]13O
inactive: [1] 98.4% | [2] 92.4% | [3] 79.9% | [4] 112% | [5] 103% | [6] 102% | [7] 127% | [8] 104% | [9] 124%

S=P(SP(=S)(c1ccccc1)c1ccccc1)(c1ccccc1)c1ccccc1
inactive: [1] 97% | [2] 101% | [3] 91.2% | [4] 103% | [5] 101% | [10] 93.5% | [7] 88.7% | [8] 98.5% | [9] 111%

O=[N+]([O-])c1cc(Cl)c(Cl)c([N+](=O)[O-])c1Cl
inactive: [2] 29.9% | [4] 103% | [5] 78.7% | [10] 66.8% | [6] 79.1% | [7] 86% | [9] 103%
active: [1] -18.5% | [8] -26.2%

COc1cc2c(c(OC)c1OC)-c1ccc(O)cc1[C@@H](NC(C)=O)CC2
active: [1] 4.26% and 6.32% | [2] 5.06%
inactive: [3] 12.7% and 14.9% | [4] 27.8% and 26.4% | [5] 22.5% and 18.3% | [7] 45.6% and 24.4% | [8] 12.1% and 20.2% | [9] 52.3% and 40%

Cc1c2ccncc2c(C)c2c1[nH]c1ccccc12
active: [1] -40.3% | [2] 2% | [3] -89% | [4] -84.8% | [5] -82.2% | [6] -97.7% | [8] -77.6% | [9] -96.7%
inactive: [7] 56.5%

COc1cc(/C=C\[N+](=O)[O-])ccc1OCc1ccccc1
inactive: [3] 79.2% | [4] 36.5% | [10] 23% | [6] 65.2% | [7] 30.5% | [9] 18.5%
active: [2] 4.62% | [5] 5.01% | [8] -83.3%

CC1=C(C)C(=O)O[C@@H]([C@](C)(O)[C@]2(O)CC[C@@]3(O)[C@@H]4C[C@H]5O[C@]56CC=CC(=O)[C@]6(C)[C@H]4CC[C@]23C)C1
inactive: [4] 30.8% | [10] 11.2%
active: [1] -1.03% | [2] 1.74% | [3] -11.3% | [6] -15.6% | [7] -5.31% | [8] -54.7% | [9] 1.96%

NC(=O)Oc1cc(OC(N)=O)cc(N(CCCl)CCCl)c1
inactive: [1] 68.9% | [2] 64.1% | [3] 49.2% | [4] 74.6% | [10] 71.7% | [6] 73.3% | [7] 46.2% | [8] 42.6% | [9] 82.5%

C[C@H](O)CCC(=O)c1ccoc1
inactive: [1] 110% | [2] 106% | [4] 100% | [5] 102% | [10] 95.7% | [7] 96% | [8] 95.5% | [9] 115%

N#Cc1ccc(Cl)cc1
inactive: [1] 110% | [2] 84.4% | [3] 101% | [4] 108% | [5] 105% | [10] 129% | [7] 104% | [8] 106% | [9] 117%

CCCN1C(=O)NC(=O)C(CC)(N2C(=O)c3c(F)c(F)c(F)c(F)c3C2=O)C1=O (configuration not stated)
active: [2] -66.6% | [3] -52.1% | [4] -94.9% | [5] -48% | [10] -59.2% | [6] -91.7% | [7] -68.6% | [8] -55.9% | [9] -93.7%

COc1ccc(N(CC(=O)NCCC[Te]c2ccccc2)C(=O)c2ccccc2)cc1
inactive: [3] 69.5% | [4] 36.2% | [5] 14.4% | [6] 55.2% | [7] 84.1% | [8] 32.8% | [9] 145%
active: [2] -25.5% | [10] 7.26%

Nc1ccc(S(=O)(=O)F)cc1
inactive: [2] 103% | [3] 99.5% | [4] 105% | [5] 105% | [10] 105% | [6] 106% | [7] 105% | [8] 99.4% | [9] 114%

C=CCOC(=O)C(Br)CC (configuration not stated)
inactive: [2] 110% | [3] 97.1% | [4] 109% | [5] 101% | [10] 95% | [6] 99.3% | [7] 98.8% | [8] 95.8% | [9] 110%

CNC(=O)O/N=C(\SC)C(=O)N(C)C
inactive: [1] 105% | [3] 101% | [4] 106% | [5] 101% | [10] 85% | [6] 109% | [7] 111% | [8] 90.4% | [9] 113%

CC[CH2][Sn]([Cl])([Cl])[CH2]CC.Oc1ccccc1C=NCCN=Cc1ccccc1O
26% (inactive) and -21.6% (active): [5]
inactive: [2] 79.1% and 58.3% | [3] 50.7% | [4] 79.2% and 67.5% | [10] 84.9% and 70.9% | [6] 60.1% and 50% | [7] 39.8% and 32.3% | [9] 48.3% and 45.7%
17.4% (inactive) and -11.1% (active): [8]

CC[C@H](CC[C@@H](C)[C@H]1CC[C@H]2[C@@H]3CC[C@H]4C[C@]5(CC[C@]4(C)[C@H]3CC[C@]12C)OO[C@](C)(C(F)(F)F)O5)C(C)C
inactive: [2] 102% | [3] 66.7% | [4] 90.4% | [5] 100% | [10] 94.2% | [6] 99.4% | [7] 83.2% | [8] 92.9% | [9] 89.9%

Nc1nc(=S)nc(N)[nH]1
inactive: [1] 101% | [2] 104% | [4] 97.2% | [5] 97% | [6] 103% | [7] 101% | [9] 100%

Cc1cc[n+](CCc2ccccc2)cc1
inactive: [1] 109% and 106% | [2] 98.4% and 92.6% | [3] 96.3% and 84.1% | [4] 102% and 106% | [10] 101% | [7] 102% and 116% | [9] 103% and 101%

COc1c(O)cc2c(c1OC)-c1ccc(SC)c(=O)cc1C(NC(C)=O)CC2 (configuration not stated)
inactive: [4] 18.5% | [7] 18.6% | [8] 15.4%
active: [1] -40.6% | [2] -18.9% | [3] -13.2% | [5] 5.68%

CCOC(=O)c1cncn1C(C)c1ccccc1 (configuration not stated)
inactive: [1] 106% | [2] 95.1% | [3] 94.3% | [4] 106% | [5] 100% | [10] 97.9% | [7] 100% | [8] 101% | [9] 114%

CN1CCN(c2ccc(Cl)cc2)CC1
inactive: [2] 26.4% | [3] 111% | [4] 93.9% | [5] 70.1% | [10] 107% | [6] 101% | [7] 86.4% | [8] 70.5% | [9] 99.1%

Nc1cccnc1
inactive: [1] 111% | [2] 103% | [4] 109% | [5] 103% | [10] 97.9% | [6] 112% | [7] 109% | [8] 104% | [9] 117%

CC(Oc1ccc(-c2ccccc2)cc1)C(=O)O (configuration not stated)
inactive: [1] 108% | [2] 103% | [3] 91.6% | [4] 97% | [5] 97.4% | [10] 101% | [8] 104% | [9] 110%

O=[N+]([O-])c1c(Cl)cc(Cl)c([N+](=O)[O-])c1Cl
inactive: [1] 85.9% | [2] 100% | [4] 113% | [5] 96.1% | [10] 83.2% | [6] 101% | [7] 108% | [8] 33.6% | [9] 100%

c1ccc2c(c1)O[As](O[As]1Oc3ccccc3O1)O2
active: [3] 1.6% | [5] 1.07%
inactive: [2] 24.8% | [4] 82.9% | [10] 36.9% | [6] 20.7% | [7] 43.8% | [8] 30.9% | [9] 44.4%

O=S1(=O)OCCO1
inactive: [2] 107% | [3] 90.5% | [5] 105% | [10] 99.9% | [6] 101% | [7] 87.4% | [8] 92.3% | [9] 100%

CCCC[C@@H]1CCN2C[C@@H](O)[C@@H](O)[C@@H]2[C@H]1O
inactive: [7] 111% [100 µM] and 89.9% [100 µM]

O=c1[nH]c(=O)[nH]c(=O)[nH]1
inactive: [2] 115% | [3] 103% | [4] 98.1% | [5] 132% | [10] 148% | [6] 107% | [7] 113% | [8] 129% | [9] 135%

Cc1cc(NC(=O)NCCCOc2ccc(N3C(N)=NC(N)=NC3(C)C)cc2Cl)ccc1S(=O)(=O)F
inactive: [3] 53.1% | [4] 27.7% | [5] 15.8% | [10] 11.9% | [6] 22.6% | [7] 25.2% | [8] 14.4% | [9] 48.9%
active: [2] 4.91%

— PubChem BioAssay (NCI)
